Hits are enriched below; roughly 7.1% of the tested compounds scored in any of these assays.
SW480 rereplic – A quantitative high throughput screen for small molecules that induce DNA re-replication in SW480 colon adenocarcinoma cells; Potency, µM (titrated, usually from 46.1 µM), actives largely listed as activators; 340,000 tested, 1.8% active; AID 624297, 2012; SW480 DNA re-replication, Hoechst DNA content imaging, 48 h; also: nearly all actives have a fitted effect of over 55% in size
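Image-based DNA-content assay: after two days of treatment, nuclei were labelled with the DNA dye Hoechst and imaged, and hits were compounds raising the count of nuclei showing high fluorescence intensity.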
IL-1B inflam inh – qHTS for Inhibitors of Inflammasome Signaling: IL-1-beta AlphaLISA Primary Screen; THP-1 LPS/ATP IL-1B secretion, AlphaLISA, 16 h; stronger effect = lower value; activity change, % at 57.5 µM; 360,000 tested, 4.7% active; AID 743279, 2014; in the data active = activity change below about -50%; inconclusive = mostly about -30% to -49%
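THP-1 cells pretreated 1 hr with compounds (up to 57.5 uM final), then stimulated with LPS (250 ng/mL final) plus ATP (1.25 mM final); secreted IL-1B measured by AlphaLISA after 16 hr, decreased signal indicating inhibition.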
MCF10A rerep – A quantitative high throughput screen for small molecules that induce DNA re-replication in MCF 10a normal breast cells; MCF 10A DNA re-replication, Hoechst nuclear intensity, 48 h; Potency, µM (series often up to 46.1 µM), hits mostly activators; 350,000 tested, 2.9% active; AID 624296, 2012; also: nearly all actives have a fitted effect of over 50% in size
ATXN2 expr inh – Primary qHTS for Inhibitors of ATXN expression; Potency, µM (series often up to 57 µM), actives largely listed as inhibitors; 360,000 tested, 0.72% active; HEK-293 ATXN2-luciferase reporter, luminescence, 24 h; also: nearly all actives have a fitted effect of over 55% in size
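qHTS (up to 57 uM final) was run with 24 h compound exposure of reporter cells at 37 °C. Each well was multiplexed: SteadyGlo luminescence measured ATXN2-luciferase expression after a fluorogenic Gly-Phe-AFC viability readout (25 uM final).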
ATXN viability – Viability Counterscreen for Primary qHTS for Inhibitors of ATXN expression | S2 cells (HEK-293 line with an ATXN2-luciferase reporter) viability, CellTiter-Fluor protease fluorescence, 24 h | Potency, µM (titrated, usually from 56.7 µM), usual class: cytotoxic | 400,000 tested, 0.49% active | AID 651635, 2014; also: nearly all actives have a fitted effect of over 40% in size
PINK1 expr mod – A Quantitative High throughput Screen to Identify Chemical Modulators of PINK1 Expression. PINK1 immunofluorescence, high-content cytometry, 24 h. 410,000 tested, 0.2% active. Potency, µM (titrated, usually from 76.6 µM), hits mostly activators. AID 624263, 2012; active = well fitted activation curve with a large enough effect; inconclusive = small, poorly fitted or top-dose-only effect; cell line not stated here; also: nearly all actives have a fitted effect of over 65% in size
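Measures PINK1 amount and localization on or inside mitochondria by immunofluorescence. Stable cells get compounds at 5 concentrations for 24 hours before fixation and staining; CCCP controls included.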
Each line names hits and unclear results; the compound was inactive in the other large screens. Unless noted, calls follow the shape of the dose curve; as a rule, active = well fitted curve in the direction sought with a large enough effect; inconclusive = small, poorly fitted or top-dose-only effect, or another doubt; inactive = no such curve, though single readings can be large; an effect the other way counts as inactive or inconclusive.

CCOc1cc(/C=C2\C(=O)ON=C2C)ccc1OCc1ccccc1	IL-1B inflam inh -117, MCF10A rerep inconclusive, ATXN2 expr inh inconclusive, ATXN viability inconclusive
Cc1ccccc1Cn1c2ccccc2c2cnn(CC(=O)NCCc3ccc(Cl)cc3)c(=O)c21	none (no result: SW480 rereplic, IL-1B inflam inh, MCF10A rerep)
COc1ccc(-c2c(-c3ccc(C#N)cc3)oc(=O)c3cc(OC)c(OC)cc23)cc1	MCF10A rerep inconclusive
COc1ccc(NC(=O)CCc2nnc3n(Cc4ccccc4Cl)c(=O)c4ccccc4n23)cc1	none (no result: SW480 rereplic, IL-1B inflam inh, MCF10A rerep, ATXN2 expr inh, ATXN viability)
Cc1ccc(CNC(=O)CCCCCn2c(=O)c3sccc3n(CC(=O)Nc3ccc(C)c(F)c3)c2=O)cc1	none (no result: SW480 rereplic, IL-1B inflam inh, MCF10A rerep)
CCOC(=O)Nc1oc2ccccc2c(=O)c1C	none
COc1ccc(OC)c(NC(=O)Cn2cc(C(=O)c3ccco3)c3ccccc32)c1	none
O=C(O)Cc1cn(-c2ccccc2)nc1-c1ccccc1	SW480 rereplic inconclusive
NC(c1csc(Nc2ccc(C(F)(F)F)cn2)n1)C1CCCCC1 (configuration not stated)	IL-1B inflam inh -66.0, ATXN2 expr inh inconclusive (no result: SW480 rereplic, MCF10A rerep)
O=c1[nH]c2ccccc2c(O)c1O	IL-1B inflam inh -92
Cc1cnc(-n2ncc(C(=O)N(C)CCc3ccccn3)c2-c2cccs2)nc1-c1ccc(F)cc1	none (no result: SW480 rereplic, IL-1B inflam inh, MCF10A rerep, ATXN2 expr inh)
CC(=O)NC(C)c1cc(Cl)c2cccnc2c1O (configuration not stated)	SW480 rereplic inconclusive, MCF10A rerep 3.3µM, ATXN2 expr inh 7.9µM, ATXN viability 6.3µM (no result: IL-1B inflam inh)
CCCCNc1nc(N)nc(-c2cc(Cl)ccc2O)n1	SW480 rereplic inconclusive, IL-1B inflam inh -84, MCF10A rerep 21µM
CCCOc1ccc(C(F)(F)F)cc1NC(=O)c1cc(C)on1	none
CSc1cccc(NC(=O)/C=C/c2ccc(Cl)cc2)c1	IL-1B inflam inh -72.3, PINK1 expr mod inconclusive
CCOC(=O)c1c(-c2ccc(-c3ccccc3)cc2)csc1NC(=O)CCN1CCOCC1	IL-1B inflam inh -50, MCF10A rerep 8.2µM
CN(C)/N=C/C=C1\CC/C(=C\c2ccc(Br)cc2)C1=O	SW480 rereplic inconclusive
O=C(c1ccccc1)N1CCC(c2nc(-c3ccc(S(=O)(=O)N4CCOCC4)cc3)no2)CC1	ATXN viability inconclusive
O=c1[nH]c(CN2CCN(c3ccc(O)cc3)CC2)nc2scc(-c3ccc(Cl)cc3)c12	SW480 rereplic 3.7µM, MCF10A rerep inconclusive (no result: ATXN2 expr inh)
CCOc1ccc(NC(=O)C(C)n2c(=O)cc(C)c3c(C)nn(-c4ccccc4)c32)cc1 (configuration not stated)	ATXN viability inconclusive (no result: SW480 rereplic, IL-1B inflam inh, MCF10A rerep)
O=C(O)[C@@H](O)[C@H](O)[C@H](O)[C@@H](O)C(=O)O (tested in a mixture with another compound)	none (no result: SW480 rereplic, IL-1B inflam inh, MCF10A rerep, ATXN2 expr inh, PINK1 expr mod)
CCOC(=O)c1c(-c2ccc(-c3ccccc3)cc2)csc1NC(=O)CNCCN(C)C	SW480 rereplic inconclusive, IL-1B inflam inh -104, ATXN2 expr inh inconclusive, ATXN viability inconclusive
O=C(CSc1nc2ccccc2nc1SCC(=O)N1CCOCC1)N1CCOCC1	none
Cc1cccn2c(=O)c3cc(C#N)c(=O)n(-c4nnc(SCc5ccccc5F)s4)c3nc12	none (no result: SW480 rereplic, IL-1B inflam inh, MCF10A rerep)
CCc1nc2c(OCCC3CCCCC3)cccn2c1N(C)C(=O)c1ccc(OC)cc1	IL-1B inflam inh -56, ATXN2 expr inh inconclusive, ATXN viability inconclusive (no result: SW480 rereplic, MCF10A rerep)
O=C(NCC(=O)N1CC=C(c2ccccc2)CC1)c1ccccc1Br	MCF10A rerep 8.2µM
COc1ccc2[nH]c(CN3CCN(CC(C)C)C(CCO)C3)c(C)c2c1 (configuration not stated)	IL-1B inflam inh -96.1

Source: PubChem
